# Screens (PubChem)
# Shown are actives, neighbours in structure and some others; about 4.1% of the full set was active somewhere.
# DAX1 inh-1 – DAX1 (NR0B1) inhibitors on StAR promoter, primary screen, cell-based, luminescence, SF-1 (NR5A1), full-length DAX-1. HEK293T StAR-luciferase reporter, SF-1/DAX-1 repression relief. inhibition, % at 6.8 µM. 370,000 compounds, 1.1% hits. AID 652010, 2013;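 active means inhibition above the mean over all tested compounds plus 3 SD, cut at about 3.6% in these data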;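 further: 0% = DAX-1 cells with DMSO and 100% = cells lacking DAX-1 with DMSO; higher inhibition means more luminescence from relief of DAX-1 repression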
# ssDAF-12 act – S. stercoralis DAF-12 nuclear receptor activators, primary screen, cell-based, luminescence, HEK293, GRIP1 co-expression, lit1-tk-luc; Nuclear hormone receptor DAF-12 (Strongyloides stercoralis); HEK293 ssDAF-12/GRIP1 lit1-tk-luc reporter; % of 3 µM dafachronic acid response; activation, % at 6.8 µM; 370,000 compounds, 1% hits; AID 652126, 2013;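 active means activation above the mean over all tested compounds plus 3 SD, cut at about 0.9% in these data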;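 further: 0% = DMSO-only wells and 100% = 3 µM delta7-dafachronic acid wells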
# hgDAF12 agonist – H. glycines DAF-12 receptor agonists, primary screen, cell-based, luminescence, HEK293, GAL4 fusion, UAS-luciferase; Nuclear hormone receptor DAF-12 (Heterodera glycines), GAL4 fusion; HEK293 GAL4-hgDAF12 UAS-luciferase reporter, agonist luminescence; normalized to butyrate control; activation, % at 6.8 µM; 370,000 compounds, 1.8% hits; AID 687014, 2013;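 active means activation above a cutoff set at the mean of all screened compounds plus 3 SD, cut at about 10% in these data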;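 further: 0% = DMSO wells and 100% = sodium butyrate wells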
# DAX1 inh-2 – DAX1 (NR0B1) inhibitors, primary screen, cell-based, HEK293, Gal4-DAX1, luciferase luminescence | HEK293 Gal4-DAX1 luciferase reporter | inhibition, % at 6.75 µM | 340,000 compounds, 0.99% hits;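 active means inhibition above the mean over all tested compounds plus 3 SD, cut at about 4.2% in these data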;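 further: 0% = DAX1-transfected cells with DMSO and 100% = empty-vector control cells with DMSO; inhibition shows as a rise in luminescence from relieved DAX1 repression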
# Target sequence (P51843 207-470 limits assumed): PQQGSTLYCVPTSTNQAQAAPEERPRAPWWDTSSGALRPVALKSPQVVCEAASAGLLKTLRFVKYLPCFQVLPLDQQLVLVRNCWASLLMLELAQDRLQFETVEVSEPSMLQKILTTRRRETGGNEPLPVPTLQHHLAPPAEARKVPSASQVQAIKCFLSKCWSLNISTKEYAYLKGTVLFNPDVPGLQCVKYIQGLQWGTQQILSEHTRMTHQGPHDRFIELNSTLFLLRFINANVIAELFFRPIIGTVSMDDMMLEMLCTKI
# hcDAF-12 act – H. contortus DAF-12 nuclear receptor activators, primary screen, cell-based, luminescence, HEK293, lit1-tk-luc reporter; activation, % at 6.8 µM; HEK293 hcDAF-12 lit1-tk-luc reporter; 0% DMSO, 100% Δ7-dafachronic acid; 370,000 compounds, 1.4% hits;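 active means activation above the mean of all tested compounds plus 3 SD, cut at about 5.5% in these data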;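 further: 100% = response to 3 µM Δ7-dafachronic acid high control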
# Active calls of the source: *; / = not tested or not shown.
SMILES,DAX1 inh-1,ssDAF-12 act,hgDAF12 agonist,DAX1 inh-2,hcDAF-12 act
COc1ccccc1OC(=O)c1ccc(S(=O)(=O)N(C)C)cc1,0,-1,3,5.2*,-1
Cc1cccc2sc(N(CCCN(C)C)C(=O)COc3ccc(Cl)cc3)nc12,1,-1,1,4.3*,0
Cc1ccc(NC(=S)NNC(=O)c2c(Cl)c(C)nn2C)cc1,-1,-1,-1,-2,0
Cc1ccc2nc3c(cc2c1)c(NC(=O)c1ccco1)nn3CC(C)C,-1,-2,0,12*,-1
O=C(O)c1ccc(-c2nnc(-c3ccccc3)o2)cc1,1,1.0*,8,2,5
C=CCN1C(=O)[C@@H](CC(=O)NCc2cccs2)[C@]2(C(=O)OCC)CCCCC/C=C/12,1,-1,0,/,3
O=C(NC1CC1)c1sc2ccccc2c1Cl,0,-1,2,-1,-2
COc1cc(/C=N/NC(=O)C(Cc2c[nH]c3ccccc23)NC(=O)OCC(C)C)cc([N+](=O)[O-])c1OCc1ccccc1 (stereo unspecified),0,0,-2,5.2*,1
O=C(Nc1cccc(F)c1)c1ccc2c(c1)OCCO2,2,1,13*,0,6.3*
C=CCn1c(SCC(=O)Nc2ccccc2OC)nc2c([nH]c3ccccc32)c1=O,-1,0,4,0,5.9*
CC(C)C1Cc2c(sc(NC(=S)NC(=O)c3ccccc3)c2C#N)CO1 (stereo unspecified),0,-1,3,1,0
c1ccc(-c2ccc3nnnn3n2)cc1,1,-2,0,0,-1
O=C(Nc1cc(Cl)cc(Cl)c1)c1cnn2cccnc12,0,-1,-1,0,0
CCOC(=O)c1ccc2[nH]c(C)c(C)c2c1,2,-1,7,0,1
CC(C)NC(=O)Nc1ccc2c(c1)C(=O)N([C@H](C)CO)C[C@H](C)[C@@H](CN(C)C(=O)Nc1ccc(C(F)(F)F)cc1)O2,0,0,1,4.5*,1
COc1cccc(/C=N/n2c(=O)[nH]c3ccccc32)c1OC,1,-1,2,4.9*,0
COc1ccc(NC(=O)c2cc(C3CCCCN3S(=O)(=O)Cc3ccccc3)on2)cn1 (stereo unspecified),3,-1,11*,/,1
COCCC(=O)N1CCC(C(=O)Nc2ccc(Oc3ccccc3)nc2)CC1,0,-1,3,0,5.8*
CC(Oc1cc2oc(=O)c3c(c2cc1Cl)CCC3)C(=O)N1C[C@H]2C[C@@H](C1)c1cccc(=O)n1C2 (stereo partly specified),1,-1,3,1,-3
COc1ccc(/C=C2/C(=O)N(c3ccccc3)N=C2C)cc1Br,0,0,5,0,6.4*
COC(=O)[C@H]1C[C@@]2(C)c3ccccc3N(C(=O)OC(C)(C)C)[C@H]2N1C(=O)OC(C)(C)C,-1,0,0,/,-1
O=C(COc1ccccc1)NC(=S)N1CCc2ccccc21,1,0,8,-1,4
COC(=O)[C@]12C[C@H](CC(=O)N3CCOCC3)C(=O)N(Cc3ccco3)C1=C[C@H](COCc1ccccc1)O[C@@H]2C,-1,0,-4,/,2
CCCSc1nc2c(cnn2-c2ccccc2)c(=O)n1N,1,-1,13*,1,5.8*
CCn1c(COc2ccc(Cl)cc2)nnc1SC1CCc2ccccc2C1=O (stereo unspecified),1,1.5*,-3,1,3
SMILES,DAX1 inh-1,ssDAF-12 act,hgDAF12 agonist,DAX1 inh-2,hcDAF-12 act
CCOC(=O)[C@]12CCCC3=C1N(CCC3)C(=O)[C@@H](CC(=O)NCCC(C)C)C2,0,-1,1,/,-3
Nc1ccc(C(=O)OCc2nc3ccccc3s2)cc1,0,-1,3,0,0
O=c1[nH][nH]c(C(F)(F)F)c1C=Nc1ccccc1,-1,-1,0,-1,-2
Cc1ccn2c(NCc3ccccc3)c(-c3cccs3)nc2c1,0,-1,11*,0,3
CC(C)C1C(=O)N(Cc2cn(CC3CCCCC3)nn2)CCS(=O)(=O)N1Cc1ccc(-c2ccc(Cl)nc2)cc1 (stereo unspecified),4.4*,-1,-2,1,0
O=C(Nc1ccc2c(c1)OCCO2)c1ccccn1,4.4*,0,6,-5,3
Cc1cc(Cl)c2oc(C(=O)N(C)Cc3cc(C)[nH]n3)c(C)c2c1,0,-1,-2,1,-2
COc1ccc(NC(=O)c2cccc(F)c2)cc1Cl,0,-1,9,2,2
COc1ccc(C)cc1NC(=O)C1COc2ccccc2O1 (stereo unspecified),4.2*,-1,2,-1,3
COC(=O)C1=C(C)N(Cc2ccccc2C(F)(F)F)C(=NCc2ccccc2C(F)(F)F)NC1c1ccc(F)cc1 (stereo unspecified),1,-1,-1,/,0
C=CCNC(=O)Nc1ccc2c(c1)[C@@]1(CC(=O)N(CC(C)C)C1c1ccccc1)C(=O)N2C (stereo partly specified),2,-1,-1,/,0
NS(=O)(=O)c1ccc(NCC2COc3ccccc3O2)c([N+](=O)[O-])c1 (stereo unspecified),0,0,11*,0,4
Cc1cccnc1NC(=S)NC(=O)/C=C/c1ccccc1,1,-1,12*,2,1
Cc1nn(C)cc1/C=C/C(=O)c1ccc(O)cc1,2,-1,11*,1,3
CCC/C(=N\NC(=O)C1CC1)c1ccccc1,0,-1,1,/,-1
O=C(COc1ccc(F)cc1Br)N1CCc2ccccc21,3,0,11*,2,1
CC1CC(NC(=O)c2c(O)nc3sccn3c2=O)CC(C)(C)C1 (stereo unspecified),2,0,4,6.4*,-2
COC(=O)C1CN(Cc2cn(Cc3ccc(C)cc3)nn2)CCS(=O)(=O)N1Cc1ccc(Cl)cc1 (stereo unspecified),-3,-1,-4,/,-4
O=C(COC(=O)c1cc[n+]([O-])cc1)Nc1ccc(SC(F)F)cc1,1,1.2*,1,0,0
CC(C)C[C@H]1CNC(=O)C(=O)N1C[C@@H]1CCCN1C[C@H](CC(C)C)N1C[C@H](Cc2ccc(O)cc2)N(CCc2ccccc2)C(=O)C1=O,-1,-1,-4,/,0
Fc1cccc(-c2csc(-c3ccno3)n2)c1,-1,-2,2,0,-1
COc1ccc(NC(=O)C(NC(=O)Cc2cccs2)c2ccccc2)cc1 (stereo unspecified),0,-1,-1,-2,0
COc1ccc(CNS(=O)(=O)/C=C/c2ccc(OC)cc2CNC(=O)OC(C)(C)C)cc1,-1,-1,0,/,-4
CCCN(CCC)CC(O)CN1C(=O)N(CN2C(=O)N(CC(O)CN(CCC)CCC)C(=O)C2(C)C)C(C)(C)C1=O (stereo unspecified),0,0,0,0,0
